According to PubChem BioAssay (Tox21):
“And” between values parts separate entries of the source, which are not always exact repeats. Equal values may be shown once. Results filed as inconclusive are left out. The source made the active and inactive calls. Unless noted, calls follow the shape of the dose curve; as a rule, active = well fitted curve in the direction sought with a large enough effect in the repeat runs; inconclusive = weak or mixed curves; inactive = no such curve, though single readings can be large; an effect the other way counts as inactive or inconclusive.

What was measured:
[1] = qHTS assay for small molecules that induce genotoxicity in human embryonic kidney cells expressing luciferase-tagged ATAD5 (AID 651632); also: nearly all actives have a fitted effect of over 15% in size; also: potency is read from the fitted curve at half-maximal effect
In short: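 A rise in luciferase signal from ATAD5-tagged HEK293T cells marks genetic stress. Cells were exposed to compounds for 16 hr at 37C, 5% CO2, then luciferase was quantified after a 30 min room-temperature incubation with Amplite.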

[2] = qHTS assay for small molecule agonists of the p53 signaling pathway - cell viability (AID 651633; calls by dose curve; also: nearly all actives have a fitted effect of over 30% in size; also: potency is read from the fitted curve at half-maximal effect)
In short: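 Viability counter-read: CellTiter-Glo luminescence (30 min, room temperature) in the same p53RE-bla plates. These plates had been exposed to compounds for 16 h at 37 C.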

[3] = qHTS assay for small molecules that induce genotoxicity in human embryonic kidney cells expressing luciferase-tagged ATAD5 - cell viability (AID 651634; calls by dose curve; also: nearly all actives have a fitted effect of over 25% in size; also: potency is read from the fitted curve at half-maximal effect)
In short: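 Cytotoxicity counter-readout: after 15.5 hr compound treatment at 37C, live-cell protease activity in ATAD5-luciferase HEK293T cells measured by CellTiter-Fluor fluorescence, 30 min development at 37C.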

[4] = qHTS assay for small molecule disruptors of the mitochondrial membrane potential - cell viability (AID 720634; calls by dose curve; also: nearly all actives have a fitted effect of over 20% in size; also: potency is read from the fitted curve at half-maximal effect)
In short: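 Cytotoxicity was quantified from ATP content by CellTiter-Glo luminescence in the same wells as the MMP dye read-out. HepG2 (2,000 cells/well) were plated overnight and exposed to compounds for 1 hr at 37 C.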

[5] = qHTS assay for small molecule disruptors of the mitochondrial membrane potential (AID 720635); also: potency is read from the fitted curve at half-maximal effect
In short: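 Mitochondrial membrane potential tracked with Mito-MPS dye, red aggregates (ex 540/em 590 nm) against green monomers (ex 490/em 535 nm). Compound treatment 1 hr at 37C, dye 30 min in HepG2.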

[6] = qHTS assay to test for compound auto fluorescence at 590 nm (red) in HepG2 cells (AID 720674)
In short: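 Red autofluorescence (Ex/Em 540/590 nm, Rose Bengal sodium equivalents) was measured in HepG2 cells, 2,000 per well in MEM plus 10% FBS, plated overnight at 37 C. Readings were taken 1 hr after adding 23 nL compound or DMSO, at 37 C and 5% CO2.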

[7] = qHTS assay to test for compound auto fluorescence at 535 nm (green) in HepG2 cells (AID 720675)
[8] = qHTS assay to test for compound auto fluorescence at 460 nm (blue) in HEK293 cells (AID 720678)
In short: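 Intrinsic compound fluorescence is recorded in live HEK293 cultures after overnight incubation at 37C, 5% CO2, using excitation 405 nm and emission 460 nm. Values are referenced to triamterene.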

[9] = qHTS assay to test for compound auto fluorescence at 590 nm (red) in HEK293 cells (AID 720679)
In short: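 Red autofluorescence, HEK293 cells: 2,000 cells/well; attach 4-5 hr 37C; add 23 nL cpd or DMSO; incubate o/n 37C 5% CO2; read Ex540/Em590; Rose Bengal sodium reference.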

[10] = qHTS assay to test for compound auto fluorescence at 535 nm (green) in HEK293 cells (AID 720680)
[11] = qHTS assay to test for compound auto fluorescence at 460 nm (blue) in HEK293 cell free culture (AID 720681)
In short: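 Blue fluorescence (Ex 405/Em 460 nm, triamterene-equivalent) was read immediately after pin transfer of compound or DMSO into medium (DMEM, 10% FBS) without cells.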

[12] = qHTS assay to test for compound auto fluorescence at 535 nm (green) in HEK293 cell free culture (AID 720682)
In short: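 Fluorescein serves as the green reference fluorophore; each compound's intrinsic emission at 535 nm (excitation 485 nm) is reported as an equivalent amount of that dye, measured in serum-containing DMEM without cells.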

[13] = qHTS assay to test for compound auto fluorescence at 590 nm (red) in HEK293 cell free culture (AID 720683)
In short: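 Red-channel autofluorescence of compounds in culture medium (DMEM, 10% FBS), no cells, measured at 540/590 nm. Rose Bengal sodium is the reference fluorophore for equivalence.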

[14] = qHTS assay to test for compound auto fluorescence at 590 nm (red) in HepG2 cell free culture (AID 720684)
In short: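 Cell-free; medium MEM + 10% FBS; compound or DMSO added by pintool; read Ex 540/Em 590 nm; Rose Bengal sodium as red reference fluorophore.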

[15] = qHTS assay to test for compound auto fluorescence at 460 nm (blue) in HepG2 cell free culture (AID 720685)
In short: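 Cell-free plates of MEM plus 10% FBS received 23 nL compound or DMSO vehicle; blue-channel (405/460 nm) intensity scored against triamterene as reference fluorophore.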

[16] = qHTS assay to test for compound auto fluorescence at 535 nm (green) in HepG2 cell free culture (AID 720686)
[17] = qHTS assay to test for compound auto fluorescence at 460 nm (blue) in HepG2 cells (AID 720687)
In short: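 Blue-channel autofluorescence (Ex/Em 405/460 nm, triamterene-equivalent) was measured after 1 hr compound exposure at 37 C, 5% CO2. Cells were HepG2, plated overnight at 37 C in MEM plus 10% FBS.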

[18] = biological target: Glucocorticoid receptor (Homo sapiens) (UniProt P04150); assay: qHTS assay to identify small molecule agonists of the glucocorticoid receptor (GR) signaling pathway (AID 720691; active = well fitted activation curve with a large enough effect in the signal ratio in the repeat runs, not every such curve was filed as active; the % refers to the signal ratio; also: potency is read from the fitted curve at half-maximal effect); conditions: GR-bla HeLa, beta-lactamase reporter ratio, 18 h; activation: at 62.4 µM (top of the series)
Glucocorticoid receptor (Homo sapiens), sequence (P04150 whole entry, looked up): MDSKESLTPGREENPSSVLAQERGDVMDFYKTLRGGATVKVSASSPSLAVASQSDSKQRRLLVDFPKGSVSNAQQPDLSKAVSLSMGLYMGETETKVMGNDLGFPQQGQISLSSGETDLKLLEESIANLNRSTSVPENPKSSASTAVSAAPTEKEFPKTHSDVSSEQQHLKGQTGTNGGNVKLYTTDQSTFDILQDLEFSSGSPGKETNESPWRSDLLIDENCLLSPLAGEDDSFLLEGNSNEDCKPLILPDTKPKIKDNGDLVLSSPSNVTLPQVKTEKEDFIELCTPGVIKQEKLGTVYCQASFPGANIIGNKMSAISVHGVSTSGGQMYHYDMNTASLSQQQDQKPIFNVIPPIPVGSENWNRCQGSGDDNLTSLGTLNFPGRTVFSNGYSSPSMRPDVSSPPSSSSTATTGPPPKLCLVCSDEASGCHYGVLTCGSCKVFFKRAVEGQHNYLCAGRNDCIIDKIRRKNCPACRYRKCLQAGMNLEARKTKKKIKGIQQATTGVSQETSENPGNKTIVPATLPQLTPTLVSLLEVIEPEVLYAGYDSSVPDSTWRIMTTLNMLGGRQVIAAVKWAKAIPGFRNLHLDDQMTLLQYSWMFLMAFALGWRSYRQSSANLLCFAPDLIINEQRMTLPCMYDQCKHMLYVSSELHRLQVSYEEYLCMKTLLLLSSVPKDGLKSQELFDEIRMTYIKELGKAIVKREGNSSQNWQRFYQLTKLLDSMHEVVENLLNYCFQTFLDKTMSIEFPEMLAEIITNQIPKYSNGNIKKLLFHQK
In short: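 Agonist-mode qHTS in HeLa cells stably expressing a glucocorticoid-response-element beta-lactamase reporter. Fluorescence intensity read with FRET substrate (2 h, room temperature) after 18 h compound treatment at 37 C.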

[19] = qHTS assay for small molecule agonists of the p53 signaling pathway (AID 651631; calls by dose curve; also: potency is read from the fitted curve at half-maximal effect; nearly all actives have a fitted effect of over 15% in size)
In short: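 Read-out is beta-lactamase FRET fluorescence measured 2 h after substrate addition at room temperature, in HCT-116 cells with a p53 response element-driven reporter exposed to compounds for 16 h at 37 °C.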

[20] = biological target: Glucocorticoid receptor (Homo sapiens) (UniProt P04150); assay: qHTS assay to identify small molecule antagonists of the glucocorticoid receptor (GR) signaling pathway (AID 720692; active = well fitted inhibition curve with a large enough effect in the signal ratio in the repeat runs, not every such curve was filed as active; the % refers to the signal ratio; also: potency is read from the fitted curve at half-maximal effect)
In short: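 Inhibition of dexamethasone-driven (5 nM final) beta-lactamase expression was measured in GRE-reporter HeLa cells over 18 h at 37C. Fluorescence was read after 2 h with the B/G FRET substrate at room temperature.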

Measured: Potency

CCCCCCOC(=O)c1ccc(O)cc1
active: [1] 21.7 µM and 19.3 µM | [4] 27.3 µM and 17.2 µM | [5] 6.12 µM and 8.63 µM
not listed: [19] | [20]
inactive: all other assays above

CCCCC(CC)CN=C(N)NC(N)=NCCCCCCN=C(N)NC(N)=NCC(CC)CCCC (stereo not drawn)
active: [2] 26.6 µM | [3] 26.6 µM | [4] 21.1 µM | [5] 17.6 µM
not listed: [18] | [19] | [20]
inactive: all other assays above

Oc1c(Cl)cc(Cl)c2cccnc12
active: [19] 2.37 µM | [2] 2.98 µM | [5] 10.6 µM
not listed: [1] | [3] | [9] | [16] | [18] | [20]
inactive: all other assays above

CCCCc1oc2ccc(NS(C)(=O)=O)cc2c1C(=O)c1ccc(OCCCN(CCCC)CCCC)cc1
active: [2] 29.8 µM | [3] 26.6 µM | [4] 29.8 µM | [5] 9.44 µM
not listed: [18] | [19] | [20]
inactive: all other assays above

Cc1ccc(-n2nc(C(C)(C)C)cc2NC(=O)Nc2ccc(OCCN3CCOCC3)c3ccccc23)cc1
active: [5] 18.8 µM
not listed: [18] | [19] | [20]
inactive: all other assays above

c1ccc(CSCc2ccccc2)cc1
active: [5] 43.1 µM
not listed: [19] | [20]
inactive: all other assays above

CCc1cc(Cc2cc(CC)cc(C(C)(C)C)c2O)c(O)c(C(C)(C)C)c1
active: [2] 10.9 µM | [3] 61.1 µM | [5] 0.864 µM
not listed: [18] | [19] | [20]
inactive: all other assays above

Cc1onc(-c2c(Cl)cccc2Cl)c1C(=O)N[C@@H]1C(=O)N2[C@@H]1SC(C)(C)[C@@H]2C(=O)O
not listed: [18] | [19] | [20]
inactive: all other assays above

CCCCC(CC)COP(=O)(O)OCC(CC)CCCC (stereo not drawn)
active: [2] 61.3 µM and 27.3 µM | [5] 68.7 µM | [20] 49.1 µM
not listed: [18] | [19]
inactive: all other assays above

O=C1CCCc2c1cc1ccc3cccc4ccc2c1c34
active: [19] 55.1 µM | [5] 8.74 µM | [18] 22.2 µM
not listed: [1] | [4] | [20]
inactive: all other assays above

NNc1nc(-c2ccc(N)cc2)cs1
active: [3] 24.3 µM | [5] 0.0545 µM
not listed: [18] | [19] | [20]
inactive: all other assays above

C[C@H]1[C@H]2CC[C@H]3[C@@H]4CC=C5C[C@@H](N(C)C)CC[C@]5(C)[C@H]4CC[C@]23CN1C
not listed: [16] | [19]
inactive: all other assays above

CCOC(=O)O[C@]1(C(=O)OCCl)CC[C@H]2[C@@H]3CCC4=CC(=O)C=C[C@]4(C)[C@H]3[C@@H](O)C[C@@]21C
not listed: [9] | [18] | [19] | [20]
inactive: all other assays above

CCCCCCCC/C=C\CCCCCCCCOCCO
active: [2] 31.6 µM | [3] 39.8 µM | [4] 79.4 µM | [5] 1.78 µM
not listed: [18] | [19] | [20]
inactive: all other assays above
